# Experimental data: PubChem BioAssay (NCI)
# This is part of a sample that, as a whole, favours compounds with a hit. Of some 83,000 tested, about 20% had one in any assay.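 Cell lines were cultured in 96-well plates, exposed to a single compound concentration, and assessed for percent growth 48 hours later.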 A number with no mark means an inactive call. How the source made its calls: active means growth percent below 10; inactive means the rest.
# Tested on: SK-MEL-28 melanoma
# Assay: NCI-60 one-dose screen, 48 h (100 = growth as untreated, 0 = no growth, -100 = all killed)
# Conditions: 10 µM unless noted
row,SMILES,growth [%]
1,CCc1ccc(-c2ccc(Nc3ccccc3)nn2)cc1S(N)(=O)=O,87.7
2,Cn1cccc1/C=C1/SC(=S)N(CCc2ccc(O)cc2)C1=O,57.3
3,CN1CCN(CCOc2ccc(-c3cnc4c(-c5ccccc5F)cnn4c3)cc2)CC1,59.5
4,O=c1c(CNc2ccc(S(=O)(=O)Nc3ncccn3)cc2)coc2ccccc12,119
5,Cc1ccc(-c2nc([P+](c3ccccc3)(c3ccccc3)c3ccccc3)c(N3CCOCC3)o2)cc1,29.9
6,O=C1OC(c2ccc(Cl)c(Cl)c2)=C/C1=C/c1cccc([N+](=O)[O-])c1,105
7,COc1ccccc1-n1cnc(N)c1C(=O)c1cc(OC)c(OC)c(OC)c1,51.5
8,COc1ccc2c(c1)C/C(=C\c1cc(-c3ccc4c(c3)OCO4)n[nH]1)C2=O,104
9,CN(C)CCCC1(c2ccc(F)cc2)OCc2cc(-c3ccc(C(F)(F)F)nc3)ccc21 (stereo not drawn),81
10,O=c1c(CNc2ccc(S(=O)(=O)Nc3nccs3)cc2)coc2ccccc12,121
11,Cc1ccc2c(c1)c(-c1nc(-c3c[nH]c4ncccc34)cs1)cn2C,109
12,CC1(C)C(=O)/C(=C\c2ccco2)C[C@]2(C)[C@H]3CC[C@@H]4[C@@H](C(=O)/C=C/c5ccco5)CC[C@@]4(C)[C@]3(C)CC[C@@H]12,32.1
13,Cc1ccc(-c2nc([P+](c3ccccc3)(c3ccccc3)c3ccccc3)c(N3C[C@H]4C[C@H](C3)c3cccc(=O)n3C4)o2)cc1,62
